The list shows a part of the results. Calls of active or inactive are those of the source.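 Rule for the calls: active = EC50 under a set limit for hydrogen peroxide production with the reducing agent DTT present; inactive = the rest.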
Assay: DTT-dependent H2O2 generation by redox cyclers, dose response, artefact control for MLSCN library redox annotation, biochemical, 10-point concentration response, NIH library profiling (AID 1234)
Conditions: DTT-dependent redox cycling H2O2, phenol red-HRP absorbance; activation: H2O2 generation, at 50 µM, stronger effect = higher value

## CCOC(=O)c1c(C)[nH]c2c1-c1ccccc1C(=O)C2=O
  EC50: 0.43 µM (active)
  activation: 129%
